# Results taken from PubChem BioAssay (Tox21).
# Inconclusive results are not listed. A call without a number means that no potency is given here. The source made the active and inactive calls. Unless noted, calls come from the whole dose curve; as a rule, active = well fitted curve in the direction sought with a large enough effect in the repeat runs; inconclusive = weak or mixed curves; inactive = no such curve, though single readings can be large; an effect the other way counts as inactive or inconclusive.
# Tests used:
# [1] = qHTS assay to identify small molecule agonists of the NFkB signaling pathway - cell viability counter screen (AID 1159515; calls by dose curve; note: nearly all actives have a fitted effect of over 55% in size); conditions: NFkB-bla ME-180 viability, CellTiter-Glo luminescence, 5 h; series mostly up to 61 µM
# Summary of the method: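 Parallel cytotoxicity counter screen in ME-180 cells carrying an NFkB-response-element beta-lactamase reporter, 2,000 cells/well. Compound exposure lasted 5 hr at 37 C, 5% CO2. Cell viability was quantified by CellTiter-Glo luminescence.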
# [2] = qHTS assay to identify small molecule agonists of the endoplasmic reticulum stress response signaling pathway - cell viability counter screen (AID 1159517; calls by dose curve; note: nearly all actives have a fitted effect of over 50% in size); conditions: ESRE-bla HeLa viability, CellTiter-Glo luminescence, 5 h; series mostly up to 61 µM
# Summary of the method: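 Steps: seed 1,500 ESRE-bla HeLa cells per well; incubate overnight at 37 C, 5% CO2; add compounds in DMSO for 5 hr; run FRET substrate 2 hr RT; add CellTiter-Glo, wait 30 min, read luminescence.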
# [3] = qHTS assay to identify small molecule antagonists of the retinoid-related orphan receptor gamma (ROR-gamma) signaling pathway - cell viability counter screen (AID 1159520); conditions: Tet-on RORgamma CHO cells viability, ATP luminescence, 16 h; series mostly up to 92.4 µM; note: nearly all actives have a fitted effect of over 50% in size
# Summary of the method: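 Tet-on ROR gamma CHO cells were given compounds for 2 hr, then doxycycline hyclate at 1 uM final, and incubated 16 hr at 37 C. Viability was measured as ATP content by CellTiter-Glo luminescence.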
# [4] = molecular target: Nuclear receptor ROR-gamma (Homo sapiens) (UniProt P51449); experiment: qHTS assay to identify small molecule antagonists of the retinoid-related orphan receptor gamma (ROR-gamma) signaling pathway (AID 1159521; note: nearly all actives have a fitted effect of over 50% in size); conditions: Tet-on RORgamma CHO cells, RORE-luciferase, 16 h; series mostly up to 92.4 µM
# Summary of the method: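 Antagonist read-out: drop in luminescence (ONE-Glo) from an RORE-LUC reporter in CHO cells with doxycycline-inducible ROR-gamma; 2 hr compound pretreatment, 1 uM doxycycline, 16 hr incubation at 37 C.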
# [5] = qHTS assay to identify small molecule agonists of the AP-1 signaling pathway - cell viability counter screen (AID 1159525; calls by dose curve; note: nearly all actives have a fitted effect of over 55% in size); conditions: ME-180 (cervical carcinoma) AP-1-bla cells viability, ATP luminescence, 5 h; series mostly up to 76.8 µM
# Summary of the method: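 Same-well cytotoxicity counter screen of the Tox21 10K library in ME-180 cells. The readout is ATP-dependent luminescence after 5 h compound treatment. Data are normalised to DMSO and tetra n-octyl ammonium bromide controls.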
# [6] = qHTS assay to identify small molecule agonists of the RXR signaling pathway - cell viability counter screen (AID 1159529); conditions: RXR-alpha-bla HEK293T viability, CellTiter-Glo, 16 h; series mostly up to 76.8 µM; note: nearly all actives have a fitted effect of over 50% in size
# Summary of the method: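 CellTiter-Glo luminescence gave viability in the wells also read for beta-lactamase. Cells (RXR-alpha-UAS-bla HEK 293T, 2% charcoal-stripped FBS medium) had 5 hr plating, then 16 hr compound exposure at 37 C; tetraoctyl ammonium bromide served as positive control.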
# [7] = qHTS assay to identify small molecule antagonists of the retinoid acid receptor (RAR) signaling pathway - cell viability counter screen (AID 1159551); conditions: C3RL4 cells viability, ATP luminescence (CellTiter-Glo), 6 h; series mostly up to 92.4 µM; note: nearly all actives have a fitted effect of over 35% in size
# Summary of the method: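 ATP-based viability, C3RL4 cells, 6 h at 37 C with 1 uM final retinol co-added after compound; luminescence read 30 min post CellTiter-Glo, RT.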
# [8] = qHTS assay to identify small molecule antagonists of the retinoic acid receptor (RAR) signaling pathway (AID 1159552; note: nearly all actives have a fitted effect of over 50% in size); conditions: C3RL4 RARE luciferase reporter, retinol-stimulated, 6 h; series mostly up to 92.4 µM
# Summary of the method: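 Luminescent RARE reporter read-out in C3RL4 cells: 6 hr co-treatment at 37 C of test compounds with retinol at 1 uM final. Cells plated overnight beforehand; luciferase reagent incubated 30 min at room temperature before reading.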
# [9] = qHTS assay to identify small molecule agonists of the vitamin D receptor (VDR) signaling pathway - cell viability counter screen (AID 743224); conditions: VDR-bla HEK293T viability, CellTiter-Glo luminescence, 16 h; series mostly up to 62.6 µM; note: nearly all actives have a fitted effect of over 50% in size
# Summary of the method: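 Compounds were pin-transferred onto VDR-bla cells plated 4 h earlier; following 16 h incubation at 37C, cell viability was quantified by CellTiter-Glo luminescence after 30 min at room temperature.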
# [10] = qHTS assay to identify small molecule antagonists of the vitamin D receptor (VDR) signaling pathway - cell viability counter screen (AID 743225); conditions: VDR-bla HEK293T viability, CellTiter-Glo luminescence, 16 h; series mostly up to 61 µM; note: nearly all actives have a fitted effect of over 50% in size
# Summary of the method: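 Cytotoxicity counter screen read by CellTiter-Glo luminescence (30 min, room temperature) in the same wells as the VDR-bla antagonist readout. HEK 293T VDR-UAS-bla cells had 16 h at 37C with compound and 3 nM (final) 1-alpha,25-dihydroxyvitamin D3, then 2 h with FRET substrate.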
# [11] = molecular target: Retinoic acid receptor RXR-alpha (Homo sapiens) (UniProt P19793); experiment: qHTS assay to identify small molecule agonists of the RXR signaling pathway (AID 1159527; calls by dose curve; note: nearly all actives have a fitted effect of over 35% in size); conditions: HEK293T RXRa-UAS-bla, beta-lactamase ratio, 16 h; series mostly up to 76.8 µM
# Summary of the method: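 Agonist-mode beta-lactamase reporter assay: HEK 293T RXR-alpha-UAS-bla cells treated 16 hr at 37 C with compounds, 9-cis retinoic acid as positive control. LiveBLAzer FRET substrate, 405 nm excitation, 460/530 nm emission.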
# [12] = qHTS assay to identify small molecule agonists of the retinoic acid receptor (RAR) signaling pathway (AID 1159553); conditions: C3RL4 RARE luciferase reporter, agonist, 6 h; series mostly up to 73.3 µM
# Summary of the method: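 Quantitative high-throughput format: the Tox21 10K library was tested on C3RL4 RARE-luciferase cells for 6 hr at 37 C and 5% CO2, with luminescence measured after a 30 min room-temperature reagent step.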
# Potency is the fitted concentration of half-maximal effect.
# Chain of Retinoic acid receptor RXR-alpha (Homo sapiens) (P19793 whole entry, looked up): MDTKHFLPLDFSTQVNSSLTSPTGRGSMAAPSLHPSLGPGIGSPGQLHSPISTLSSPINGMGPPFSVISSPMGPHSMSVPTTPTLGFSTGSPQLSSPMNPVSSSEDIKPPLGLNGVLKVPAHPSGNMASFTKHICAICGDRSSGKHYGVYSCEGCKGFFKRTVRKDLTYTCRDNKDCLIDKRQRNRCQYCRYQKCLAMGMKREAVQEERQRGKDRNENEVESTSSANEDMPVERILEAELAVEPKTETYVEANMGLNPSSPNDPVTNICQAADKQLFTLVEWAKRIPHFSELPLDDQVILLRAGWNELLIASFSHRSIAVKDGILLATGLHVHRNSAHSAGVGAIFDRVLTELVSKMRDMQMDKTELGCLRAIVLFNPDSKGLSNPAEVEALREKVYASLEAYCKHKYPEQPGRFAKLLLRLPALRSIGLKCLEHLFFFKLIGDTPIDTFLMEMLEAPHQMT
Structure (SMILES),Potency [1],Potency [2],Potency [3],Potency [4],Potency [5],Potency [6],Potency [7],Potency [8],Potency [9],Potency [10],Potency [11],Potency [12]
NNc1nc(-c2ccc([N+](=O)[O-])cc2)cs1,inactive,inactive,30.6 µM (active),10.9 µM (active),inactive,inactive,43.3 µM (active),inactive,–,–,–,–
Cc1cc(O)c(Cl)c(C)c1Cl,54.9 µM (active),54.9 µM (active),inactive,inactive,inactive,–,inactive,inactive,43.6 µM (active),38.9 µM (active),inactive,–
CCOC(=O)O[C@]1(C(=O)OCCl)CC[C@H]2[C@@H]3CCC4=CC(=O)C=C[C@]4(C)[C@H]3[C@@H](O)C[C@@]21C,inactive,inactive,inactive,inactive,inactive,inactive,inactive,inactive,inactive,inactive,inactive,inactive
CC(C)(C)CC(C)(C)c1ccc(O)c(Cc2ccc(Cl)cc2Cl)c1,16.9 µM (active),21.3 µM (active),23.7 µM (active),18.8 µM (active),15.1 µM (active),7.56 µM (active),26.6 µM (active),13.3 µM (active),23.7 µM (active),15.1 µM (active),–,–
CC1=C(/C=C/C(C)=C/C=C/C(C)=C/C=O)C(C)(C)CCC1,38.7 µM (active),38.7 µM (active),24.2 µM (active),30.5 µM (active),34.5 µM (active),19.4 µM (active),–,–,15.4 µM (active),13.7 µM (active),0.345 µM (active),0.542 µM (active)
COc1ccc(C(=O)/C(Br)=C\C(=O)O)cc1,inactive,inactive,48.6 µM (active),inactive,inactive,inactive,inactive,inactive,inactive,–,–,–
CSc1ccc(/C=C2/C(C)=C(CC(=O)O)c3cc(F)ccc32)cc1,inactive,inactive,inactive,inactive,inactive,inactive,inactive,inactive,–,inactive,–,inactive
CC1=NC(C)OC1C (stereo not drawn),inactive,inactive,inactive,inactive,inactive,inactive,inactive,inactive,inactive,–,inactive,inactive
Cc1cc(O)c2ccccc2c1O,13.4 µM (active),16.9 µM (active),7.5 µM (active),11.9 µM (active),10.7 µM (active),15.1 µM (active),13.3 µM (active),16.8 µM (active),7.5 µM (active),13.4 µM (active),–,–
CC(C)(C)C(=O)OCOC(=O)C1N2C(=O)CC2S(=O)(=O)C1(C)C (stereo not drawn),inactive,inactive,inactive,inactive,inactive,inactive,inactive,inactive,inactive,–,–,–
Cc1ccc2oc(CN(Cc3ccccc3)C(=O)Nc3c(F)cc(F)cc3F)c(-c3ccc(Cl)cc3)c2c1,inactive,inactive,inactive,14.9 µM (active),inactive,inactive,inactive,inactive,inactive,inactive,inactive,–
Cc1cc(O)c(C(C)(C)C)cc1C(C)(C)C,49 µM (active),24.5 µM (active),54.5 µM (active),54.5 µM (active),21.9 µM (active),21.9 µM (active),43.3 µM (active),54.5 µM (active),19.5 µM (active),21.9 µM (active),–,–
O=C(N/N=C/c1ccccc1O)c1ccncc1,inactive,inactive,inactive,23.7 µM (active),inactive,inactive,inactive,inactive,–,–,–,–
N=C1C=CC(=C(c2ccc(N)cc2)c2ccc(N)cc2)C=C1,inactive,inactive,13.7 µM (active),15.4 µM (active),inactive,inactive,19.3 µM (active),13.7 µM (active),–,–,–,–
Clc1ccc2cc3ccccc3cc2c1,inactive,inactive,inactive,inactive,inactive,inactive,inactive,inactive,inactive,inactive,54.9 µM (active),–
COC(=O)C1=C(C)NC(C)=C(C(=O)OCCc2ccc(N3CCN(C(c4ccccc4)c4ccccc4)CC3)cc2)C1c1cccc([N+](=O)[O-])c1 (stereo not drawn),inactive,inactive,inactive,inactive,inactive,inactive,inactive,–,inactive,–,–,–
O=C(OCC(COC(=O)c1ccccc1)(COC(=O)c1ccccc1)COC(=O)c1ccccc1)c1ccccc1,inactive,inactive,inactive,inactive,inactive,inactive,inactive,–,inactive,–,inactive,inactive

Structure (SMILES),Potency [1],Potency [2],Potency [3],Potency [4],Potency [5],Potency [6],Potency [7],Potency [8],Potency [9],Potency [10],Potency [11],Potency [12]
CCOC(=O)O[C@H](C)OC(=O)c1ccc2c(c1)cc(C(=O)NC1CCN(C(C)C)CC1)n2Cc1cc(-c2ccc(Cl)s2)on1,45.8 µM (active),45.8 µM (active),11.4 µM (active),4.54 µM (active),16.2 µM (active),6.46 µM (active),28.6 µM (active),12.8 µM (active),14.5 µM (active),–,–,–
Clc1ccc(C(Cn2ccnc2)OCc2ccc(Sc3ccccc3)cc2)c(Cl)c1 (stereo not drawn),inactive,inactive,inactive,inactive,inactive,inactive,inactive,inactive,33.5 µM (active),–,inactive,inactive
CCCCCCCCCCCCc1ccc(O)cc1,24.5 µM (active),21.9 µM (active),30.6 µM (active),24.3 µM (active),17.4 µM (active),13.8 µM (active),61.1 µM (active),48.6 µM (active),12.3 µM (active),17.4 µM (active),–,–
CCCCCCCCCCCCCCCS(=O)(=O)Oc1ccccc1,inactive,inactive,inactive,inactive,inactive,–,inactive,–,inactive,inactive,inactive,inactive
CCCCN1CCCC[C@H]1C(=O)Nc1c(C)cccc1C,inactive,inactive,inactive,inactive,inactive,inactive,inactive,inactive,inactive,–,inactive,inactive
O=C(NO)C1(NS(=O)(=O)c2ccc(Oc3ccc(F)cc3)cc2)CCOCC1,inactive,inactive,inactive,inactive,inactive,inactive,inactive,inactive,inactive,–,–,inactive
COc1cc(-c2ccc(N=C=O)c(OC)c2)ccc1N=C=O,inactive,inactive,inactive,inactive,inactive,inactive,inactive,inactive,inactive,–,inactive,inactive
CCCCCCCCNC(C)C(O)c1ccc(SC(C)C)cc1 (stereo not drawn),13.4 µM (active),19 µM (active),18.8 µM (active),23.7 µM (active),16.9 µM (active),9.52 µM (active),26.6 µM (active),13.3 µM (active),13.3 µM (active),9.52 µM (active),–,–
O=C1C=CC(=O)N1c1ccc(Cc2ccc(N3C(=O)C=CC3=O)cc2)cc1,24.5 µM (active),34.7 µM (active),15.4 µM (active),8.63 µM (active),24.5 µM (active),17.4 µM (active),61.1 µM (active),13.7 µM (active),17.4 µM (active),21.9 µM (active),–,–
Cc1cc(=O)oc2cc(N(C)C)ccc12,inactive,inactive,inactive,inactive,inactive,inactive,inactive,inactive,inactive,inactive,–,inactive
CCCC(c1cc(C(C)(C)C)c(O)cc1C)c1cc(C(C)(C)C)c(O)cc1C,11.1 µM (active),22.1 µM (active),15.5 µM (active),13.9 µM (active),7 µM (active),11.1 µM (active),27.6 µM (active),27.6 µM (active),7.86 µM (active),14 µM (active),–,–
Cc1cccc2c1cc1ccc3cccc4ccc2c1c34,inactive,inactive,inactive,inactive,inactive,inactive,inactive,inactive,inactive,–,–,–
CN(C)c1ccc(C2(c3ccc(N(C)C)cc3)OC(=O)c3cc(N(C)C)ccc32)cc1,inactive,inactive,inactive,inactive,inactive,inactive,inactive,inactive,inactive,–,–,–
COc1cc(/C=C/C(=O)O[C@H]2CC[C@]34C[C@]35CC[C@]3(C)[C@@H]([C@H](C)CCC=C(C)C)CC[C@@]3(C)[C@@H]5CC[C@H]4C2(C)C)ccc1O,inactive,inactive,inactive,inactive,inactive,inactive,inactive,inactive,inactive,inactive,inactive,inactive
CCCCC(CC)CN=C(N)NC(N)=NCCCCCCN=C(N)NC(N)=NCC(CC)CCCC (stereo not drawn),19 µM (active),16.9 µM (active),26.6 µM (active),26.6 µM (active),10.7 µM (active),8.49 µM (active),29.8 µM (active),11.9 µM (active),23.7 µM (active),7.56 µM (active),–,–
CCCCc1oc2ccc(NS(C)(=O)=O)cc2c1C(=O)c1ccc(OCCCN(CCCC)CCCC)cc1,26.8 µM (active),21.3 µM (active),26.6 µM (active),23.7 µM (active),19 µM (active),9.52 µM (active),26.6 µM (active),16.8 µM (active),26.6 µM (active),23.9 µM (active),–,–
